Active and inactive are the calls of the source. Rule for the calls: active = hit-call score of the fitted dose curve at least 0.9, where 1 is the maximum; inactive = score below 0.9.

Sequence of Glucocorticoid receptor (Homo sapiens) (P04150 whole entry, looked up): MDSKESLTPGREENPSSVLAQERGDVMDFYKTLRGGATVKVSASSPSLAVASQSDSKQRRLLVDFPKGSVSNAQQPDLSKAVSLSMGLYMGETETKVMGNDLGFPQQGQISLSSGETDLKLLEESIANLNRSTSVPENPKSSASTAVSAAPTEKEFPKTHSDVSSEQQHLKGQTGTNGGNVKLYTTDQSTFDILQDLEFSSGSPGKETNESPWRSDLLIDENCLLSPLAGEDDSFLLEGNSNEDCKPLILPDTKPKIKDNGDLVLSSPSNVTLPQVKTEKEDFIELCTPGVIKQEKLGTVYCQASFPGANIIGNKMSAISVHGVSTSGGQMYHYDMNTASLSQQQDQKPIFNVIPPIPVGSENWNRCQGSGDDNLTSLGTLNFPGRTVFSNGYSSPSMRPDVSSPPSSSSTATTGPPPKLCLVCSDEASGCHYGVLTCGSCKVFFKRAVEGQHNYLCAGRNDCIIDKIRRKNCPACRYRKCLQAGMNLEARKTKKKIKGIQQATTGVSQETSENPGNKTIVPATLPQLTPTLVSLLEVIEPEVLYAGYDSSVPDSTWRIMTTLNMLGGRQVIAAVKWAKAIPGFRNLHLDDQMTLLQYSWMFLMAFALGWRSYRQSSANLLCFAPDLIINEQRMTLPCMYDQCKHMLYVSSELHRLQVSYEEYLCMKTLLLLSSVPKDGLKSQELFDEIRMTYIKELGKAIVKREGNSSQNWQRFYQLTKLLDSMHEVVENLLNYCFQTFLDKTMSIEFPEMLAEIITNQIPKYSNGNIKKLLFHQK

The target of the experiment is Glucocorticoid receptor (Homo sapiens) (UniProt P04150). Put plainly: ERF_FR_NR_hGR: Eurofins (ERF) Nuclear Receptor (NR) Radioligand Binding LeadHunter Assay for human Glucocorticoid Receptor (GR) Agonism, conducted at France lab site. Here is the method:
ERF_FR_NR_hGR is a biochemical, single-readout assay that uses extracted gene-proteins in a cell-free assay. Measurements were taken 6 hour after chemical dosing in a 96-well plate. See GR Human Glucocorticoid NHR Binding (Agonist Radioligand) Assay, Cerep.ERF_FR_NR_hGR is an assay component calculated from the ERF_FR_NR_hGR assay. It is designed to measure radioligand binding using a type of binding reporter as detected by scintillation counting with radiometry technology.Data from the assay component ERF_FR_NR_hGR was analyzed at the assay endpoint, ERF_FR_NR_hGR, in the positive analysis fitting direction relative to DMSO as the negative control and baseline of activity. Using a type of binding reporter, gain-of-signal activity can be used to understand changes in binding as they relate to gene NR3C1. To generalize the intended target to other relatable targets, this assay endpoint is annotated to the nuclear receptor intended target family, where the subfamily is steroidal.
Human cells are incubated for 24 hours at 4C with [3H]dexamethasone ([…]) ligand and Dexamethazone as control inhibitor. Test Sample Requirements: Minimum for 1) Screen: 60 ul of 10 mM stock -OR- 1 mg (pre-weighed) for 10 uM final testing. 2) Dose Response: 90 ul of 10 mM stock -OR- 1 mg (pre-weighed) for a top concentration at 10 uM.
For `O=C(/C=C/c1ccc(O)cc1)CC(=O)/C=C/c1ccc(O)cc1`, the AC50 (in general, the concentration at which the activity in the assay is half-maximal) is 969 nM (active).

(Values after PubChem BioAssay AID2284186 (EPA ToxCast).)
